Among the data in PubChem BioAssay (NCI) are growth inhibition values, retold here.

About 79,000 compounds went through this panel and 15% of them were active in at least one assay; those are over-represented in the sample as a whole. Values without a mark were called inactive. Calls of active or inactive are those of the source. No stated cut-off is given here; in the data, active means growth inhibition above about 70%; inactive means the rest.

This experiment is described as follows: NCI Yeast Anticancer Drug Screen. Data for the CLN2oe strain (AID 163).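 Further: 0% = growth of vehicle-only control cultures.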 The settings on record: S. cerevisiae CLN2oe strain, hits give high values. How it is done:
Growth inhibition of yeast strains with defined genetic alterations is measured as a screen for potential anti-cancer activity. Selected strains with alterations in DNA damage repair or cell cycle control were exposed to compounds and growth inhibition was measured relative to vehicle treated controls. The strain used in this assay is CLN2oe

As for `N#Cc1ccc(C2NN=CC23C(=O)c2ccccc2OC3c2ccccc2)cc1` (stereo not given), the growth inhibition by setting is: (at 1.2 µM) -2%; (at 3.7 µM) 2%; (at 11.0 µM) 5%; (at 33.0 µM) -1%; (at 100.0 µM) 5%.

As for `O=C1C=CC(=Nc2ccc3c(c2)Cc2cc(NC(=O)C(F)(F)F)ccc2-3)O1`, the growth inhibition (at 1.2 µM) was -4%; the growth inhibition (at 3.7 µM) is 1%; the growth inhibition (at 11.0 µM) is 10%; the growth inhibition (at 33.0 µM) was 23%; the growth inhibition (at 100.0 µM) is 96% (active).

On to `CCCN(CCC)CC(O)c1cc(-c2ccc(Cl)cc2)nc2c(C)c(Cl)ccc12` (stereo not given), for which the growth inhibition runs as follows: (at 1.2 µM) -3%; (at 3.7 µM) -3%; (at 11.0 µM) 97% (active); (at 33.0 µM) 98% (active); (at 100.0 µM) 94% (active).

For `COC1=CC(=O)C2C(C1=O)C(c1ccc(Cl)cc1)[C@@H]2C` (stereo not given in full), the growth inhibition reads like this: (at 1.2 µM) 19%; (at 3.7 µM) 29%; (at 11.0 µM) 99% (active); (at 33.0 µM) 99% (active); (at 100.0 µM) 99% (active).

`CC(C(=O)N1C(=O)N(C(=O)[C@H](C)C(O)c2ccccc2)[C@H](c2ccccc2)[C@H]1c1ccccc1)[C@@H](O)c1ccccc1` (stereo not given in full): the growth inhibition is -11% (at 1.2 µM); -13% (at 3.7 µM); 12% (at 11.0 µM); 36% (at 33.0 µM); 51% (at 100.0 µM).

Turning to `O=C(Nc1ccccc1)OCCc1ccc(Cl)c(Cl)c1`, the growth inhibition (at 1.2 µM) is -8%; the growth inhibition (at 3.7 µM) was -4%; the growth inhibition (at 11.0 µM) is 26%; the growth inhibition (at 33.0 µM) was 53%; the growth inhibition (at 100.0 µM) is 58%.

For `O=C(c1ccc(Cl)cc1)C1OC12C(=O)Nc1ccccc12` (stereo not given), the growth inhibition was 5% (at 1.2 µM); 40% (at 3.7 µM); 99% (active) (at 11.0 µM); 99% (active) (at 33.0 µM); 98% (active) (at 100.0 µM).

Regarding `CN(C)c1ccc(C(C#N)=C(C#N)C#N)cc1`, the growth inhibition is, setting by setting: (at 1.2 µM) 2%; (at 3.7 µM) 7%; (at 11.0 µM) 8%; (at 33.0 µM) 8%; (at 100.0 µM) 16%.
